# Source: PubChem BioAssay (NCATS)
# Several values for one entry are separate records, joined by “and”; a condition that tells them apart may be missing. Equal entries are not always repeated. Results filed as inconclusive are left out. Where a call stands in place of a potency, no number is given. Unmarked numbers belong to inactive results. Activity calls are given as the source filed them. Unless noted, calls follow the shape of the dose curve; as a rule, active = well fitted curve in the direction sought with a large enough effect; inconclusive = small, poorly fitted or top-dose-only effect, or another doubt; inactive = no such curve, though single readings can be large; an effect the other way counts as inactive or inconclusive.
# Columns and labels:
# [1] = target: Calcium and integrin-binding protein 1 (Homo sapiens) (UniProt Q99828); test: Primary qHTS for Identification of Calcium Integrin Binding Protein 1 (CIB1) Competitor (AID 1508620);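 also: GST tagged CIB1 binding a fluorescein labelled alphaIIb integrin peptide tracer; top concentration of the series differs between compounds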
# In short: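 Fluorescence polarization competition: CIB1-GST (1 uM final) preincubated with compound 15 min at room temperature, then FITC-labeled alphaIIb peptide (100 nM final) added for another 15 min. Polarization read at Ex 480/Em 540.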
# [2] = target: Cytochrome P450 2D6 (Homo sapiens) (UniProt P10635); test: Cytochrome P450 family 2 subfamily D member 6 (CYP2D6) small molecule antagonists: luciferase biochemical (cell-free) qHTS assay (AID 1645840; active = well fitted curve in the direction sought with a large enough effect in the repeat runs; an effect the other way counts as inactive or inconclusive; also: nearly all actives have a fitted effect of over 55% in size; also: potency is read from the fitted curve at half-maximal effect)
# In short: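 P450-Glo CYP2D6 system: proluciferin substrate converted by enzyme to luciferin, read by luminescence proportional to activity. Enzyme-substrate mix with compound 10 min at room temperature, then NADPH regeneration 1 h before detection reagent.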
# [3] = Primary qHTS for inhibitors of nuclear receptor binding SET domain protein 2 (NSD2) in an isogenic RCH-ACV NSD2 p.E1099K mutant (9B) (AID 1645876); also: nearly all actives have a fitted effect of over 70% in size; also: potency is read from the fitted curve at half-maximal effect
# [4] = target: Cytochrome P450 2C9 (Homo sapiens) (UniProt P11712); test: Cytochrome P450 family 2 subfamily C member 9 (CYP2C9) small molecule antagonists: luciferase biochemical (cell-free) qHTS assay (AID 1645842; active = well fitted curve in the direction sought with a large enough effect in the repeat runs; an effect the other way counts as inactive or inconclusive; also: nearly all actives have a fitted effect of over 55% in size; also: potency is read from the fitted curve at half-maximal effect)
# In short: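 P450-Glo CYP2C9 system: proluciferin substrate with enzyme in mix containing 0.4% BSA, 10 min at room temperature, then NADPH regeneration solution added and incubated 1 h at 37C. Detection reagent stopped reaction; luminescence read after 20 min as RLU.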
# [5] = target: Cytochrome P450 3A4 (Homo sapiens) (UniProt P08684); test: Cytochrome P450 family 3 subfamily A member 4 (CYP3A4) small molecule antagonists: luciferase qHTS assay (AID 1645841; active = well fitted curve in the direction sought with a large enough effect in the repeat runs; an effect the other way counts as inactive or inconclusive; also: nearly all actives have a fitted effect of over 45% in size; also: potency is read from the fitted curve at half-maximal effect)
# In short: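 P450-Glo CYP3A4 enzyme with proluciferin substrate was preincubated with DMSO-dissolved compounds for 10 min at room temperature. NADPH regeneration solution started a 1 h reaction. Detection reagent stopped it, and luminescence was read after 20 min.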
# [6] = target: N-terminal Xaa-Pro-Lys N-methyltransferase 1 (Homo sapiens) (UniProt Q9BV86); test: Confirmatory qHTS for Inhibitors of N-terminal methyltransferase 1 (NTMT1): MTaseGlo Assay (AID 1645874); also: potency is read from the fitted curve at half-maximal effect; nearly all actives have a fitted effect of over 65% in size
# In short: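 Inhibition was derived from luminescence after SAH-to-ATP conversion, scaled between no-enzyme and DMSO wells, then fitted by 4-parameter Hill. Conditions: 125 nM NTMT1, 100 uM SAM, 1 uM SPKRIA, 30 min RT.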
# Cytochrome P450 2D6 (Homo sapiens), sequence (P10635 whole entry, looked up): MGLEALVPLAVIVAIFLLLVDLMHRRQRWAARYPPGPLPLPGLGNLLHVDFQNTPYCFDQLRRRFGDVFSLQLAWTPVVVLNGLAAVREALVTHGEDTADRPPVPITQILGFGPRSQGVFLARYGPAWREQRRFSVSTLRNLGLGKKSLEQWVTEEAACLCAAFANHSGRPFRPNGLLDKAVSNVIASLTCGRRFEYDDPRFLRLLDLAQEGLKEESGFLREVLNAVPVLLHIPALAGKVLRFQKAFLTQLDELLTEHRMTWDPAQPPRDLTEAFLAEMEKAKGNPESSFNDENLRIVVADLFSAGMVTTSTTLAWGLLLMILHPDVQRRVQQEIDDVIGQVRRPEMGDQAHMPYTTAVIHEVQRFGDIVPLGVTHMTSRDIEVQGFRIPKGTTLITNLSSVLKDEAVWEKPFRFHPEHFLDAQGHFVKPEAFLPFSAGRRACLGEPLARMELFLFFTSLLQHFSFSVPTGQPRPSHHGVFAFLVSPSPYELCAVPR
# Calcium and integrin-binding protein 1 (Homo sapiens), sequence (Q99828 whole entry, looked up): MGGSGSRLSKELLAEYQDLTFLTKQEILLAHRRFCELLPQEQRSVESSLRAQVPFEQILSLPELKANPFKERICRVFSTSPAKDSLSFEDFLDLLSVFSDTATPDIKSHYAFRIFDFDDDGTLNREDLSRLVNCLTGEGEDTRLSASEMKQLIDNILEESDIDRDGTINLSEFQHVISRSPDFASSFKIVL
# Cytochrome P450 2C9 (Homo sapiens), sequence (P11712 whole entry, looked up): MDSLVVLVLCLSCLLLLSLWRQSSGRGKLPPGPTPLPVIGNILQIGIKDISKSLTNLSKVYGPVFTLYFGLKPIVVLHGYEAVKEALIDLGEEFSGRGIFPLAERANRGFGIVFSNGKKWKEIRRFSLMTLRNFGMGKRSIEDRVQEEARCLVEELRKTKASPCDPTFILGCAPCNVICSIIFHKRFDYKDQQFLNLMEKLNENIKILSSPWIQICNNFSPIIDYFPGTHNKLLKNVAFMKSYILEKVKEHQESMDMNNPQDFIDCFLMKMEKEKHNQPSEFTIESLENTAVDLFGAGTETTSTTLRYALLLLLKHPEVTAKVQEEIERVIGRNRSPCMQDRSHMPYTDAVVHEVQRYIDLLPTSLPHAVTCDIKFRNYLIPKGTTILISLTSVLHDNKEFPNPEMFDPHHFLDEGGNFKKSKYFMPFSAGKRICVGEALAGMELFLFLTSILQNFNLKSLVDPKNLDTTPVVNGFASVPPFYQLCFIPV
# Cytochrome P450 3A4 (Homo sapiens), sequence (P08684 whole entry, looked up): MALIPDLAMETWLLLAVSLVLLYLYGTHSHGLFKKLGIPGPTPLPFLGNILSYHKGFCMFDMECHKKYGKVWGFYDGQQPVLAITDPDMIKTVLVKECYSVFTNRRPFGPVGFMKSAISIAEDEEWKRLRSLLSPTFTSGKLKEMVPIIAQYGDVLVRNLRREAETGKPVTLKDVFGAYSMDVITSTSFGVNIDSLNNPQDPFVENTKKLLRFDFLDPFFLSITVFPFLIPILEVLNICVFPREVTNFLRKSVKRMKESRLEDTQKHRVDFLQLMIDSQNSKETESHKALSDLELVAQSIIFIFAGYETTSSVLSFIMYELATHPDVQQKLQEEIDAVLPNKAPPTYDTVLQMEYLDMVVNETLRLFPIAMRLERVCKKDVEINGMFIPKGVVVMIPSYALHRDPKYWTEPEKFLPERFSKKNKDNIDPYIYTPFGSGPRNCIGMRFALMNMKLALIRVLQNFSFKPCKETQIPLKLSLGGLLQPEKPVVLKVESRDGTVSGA
# N-terminal Xaa-Pro-Lys N-methyltransferase 1 (Homo sapiens), sequence (Q9BV86 whole entry, looked up): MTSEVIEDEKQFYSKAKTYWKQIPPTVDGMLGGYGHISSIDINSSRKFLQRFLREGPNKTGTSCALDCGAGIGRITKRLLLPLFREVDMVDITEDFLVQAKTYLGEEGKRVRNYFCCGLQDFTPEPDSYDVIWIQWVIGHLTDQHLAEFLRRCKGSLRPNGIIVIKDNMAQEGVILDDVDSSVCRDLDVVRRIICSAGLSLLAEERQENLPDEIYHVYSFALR
smiles,measurement,setting,value
CCOCCn1nc(CC)c2nc(N3CCC(C(=O)O)CC3)nc(Nc3cc(C)ccn3)c21,Potency,[1],inactive
same,Potency,[2],inactive
same,Potency,[3],inactive
Cc1cccc(C)c1OCc1cc(C(=O)N2CCC(c3ccncc3)CC2)no1,Potency,[1],inactive
same,Potency,[2],1.2 µM (active)
same,Potency,[3],10.3 µM (active)
CC(=O)NC1=NN(C(C)=O)C(C)(c2ccccc2)S1 (centres undefined),Potency,[1],inactive
same,Potency,[2],inactive
same,Potency,[3],4.59 µM (active)
CC(C)(C)OC(=O)N1CCC(OCc2nc(-c3ccncc3)no2)CC1,Potency,[1],inactive
same,Potency,[2],inactive
same,Potency,[3],inactive
CCNC(=O)Nc1ccc(-c2nc3c(c(N4CCOC[C@@H]4C)n2)CCN(c2ncccn2)C3)cc1,Potency,[1],inactive
same,Potency,[2],10.7 µM (active)
same,Potency,[3],0.0728 µM (active)
c1cc(Nc2cc(C3CC3)[nH]n2)nc(Nc2ccc3nc[nH]c3c2)n1,Potency,[1],inactive
same,Potency,[4],9.52 µM (active)
same,Potency,[3],0.417 µM (active)
O=C(Nc1ccc(Cl)cc1F)c1ccccc1O,Potency,[1],inactive
same,Potency,[4],9.52 µM (active)
N#Cc1ccc(-c2cnc3[nH]cc(NC(=O)c4cccnc4)c3c2)cc1,Potency,[1],inactive
same,Potency,[4],2.68 µM (active)
same,Potency,[3],7.28 µM (active)
COc1ccc(CNC(=O)c2sc3nc(C)cc(C)c3c2N)cc1,Potency,[1],inactive
same,Potency,[4],3.79 µM (active)
CC(C)NCC(C(=O)N1CCN(c2ncnc3c2C(C)CC3O)CC1)c1ccc(Cl)cc1 (centres undefined),Potency,[1],inactive
same,Potency,[4],inactive
same,Potency,[3],1.83 µM (active)
O=C(c1cc2c(cc1F)OC(c1ccc(F)cc1)(c1ccc(Cl)cc1Cl)O2)N1CCOCC1 (centres undefined),Potency,[1],inactive
same,Potency,[4],10.7 µM (active)
Cc1ccc(NC(=O)c2ccc(CN3CC[C@H](N(C)C)C3)c(C(F)(F)F)c2)cc1Nc1nccc(-c2cncnc2)n1,Potency,[1],inactive
same,Potency,[5],1.69 µM (active)
same,Potency,[3],8.11 µM (active)
COc1cc2c(NC3CCN(CC4CCCCC4)CC3)nc(N3CCCN(C(C)C)CC3)nc2cc1OCCCN1CCCCC1,Potency,[1],inactive
same,Potency,[4],inactive
same,Potency,[6],34.5 µM (active)
same,Potency,[3],2.58 µM (active) and 5.25 µM (active)
Cc1ccc(NC(=O)C(=O)NC2CC(C)(C)NC(C)(C)C2)cc1,Potency,[1],inactive
same,Potency,[4],inactive
same,Potency,[3],inactive
Cc1noc(-c2ccc(-c3ccc(CC(=O)O)cc3)cc2)c1NC(=O)O[C@H](C)c1ccccc1,Potency,[1],inactive
same,Potency,[4],13.5 µM (active)
CC(C)Oc1ccc(C(=O)NC(CNC(=O)CN(C)C)Cc2ccc(-c3cn4cccc(C(C)O)c4n3)cc2)cc1Cl (centres undefined),Potency,[1],inactive
same,Potency,[4],13.5 µM (active)
same,Potency,[3],0.163 µM (active)
O=C(Nc1c(-c2cccs2)nc2ccccn12)c1ccc(Cl)cc1,Potency,[1],inactive
same,Potency,[4],15.1 µM (active)
same,Potency,[3],inactive
C=CC(=O)Nc1cc(Nc2ncc(Cl)c(-c3c[nH]c4ccccc34)n2)c(OC)cc1N(C)CCN(C)C,Potency,[1],inactive
same,Potency,[4],9.52 µM (active)
CC(=O)N1CCN(Cc2ccc([C@H](C)Nc3nccc(N4C(=O)OC[C@@H]4C(C)C)n3)cc2)CC1,Potency,[1],inactive
same,Potency,[4],23.9 µM (active)
same,Potency,[3],inactive
O=C(NCC(O)CO)c1ccncc1Nc1ccc(I)cc1F (centres undefined),Potency,[1],inactive
same,Potency,[4],16.9 µM (active)
COc1ccc(Cl)c(Nc2nc3ccccc3nc2NS(=O)(=O)c2cccc(NC(=O)C(C)(C)N)c2)c1,Potency,[1],inactive
same,Potency,[4],2.68 µM (active)
same,Potency,[3],3.65 µM (active) and 5.9 µM (active)
Cc1nc2ccc(Oc3ccc(F)cc3)cc2c(=O)n1C[C@H]1CCCN(C(C)C)C1,Potency,[1],inactive
same,Potency,[4],inactive
O=c1[nH]ccc2cc(OC3CCNCC3)ccc12,Potency,[1],inactive
same,Potency,[4],inactive
CC(C)(C)NC(=O)[C@@H](c1cccnc1)N(C(=O)c1ccco1)c1ccc(C(C)(C)C)cc1,Potency,[1],inactive
same,Potency,[4],5.35 µM (active)
CCCCNc1ncc2c(-c3ccc(CN4CCN(C)CC4)cc3)cn(C3CCC(O)CC3)c2n1 (centres undefined),Potency,[1],inactive
same,Potency,[4],15.1 µM (active)
same,Potency,[3],1.64 µM (active) and 2.95 µM (active)
C[C@H](Oc1ccc(S(C)(=O)=O)cc1C(=O)N1CCN(c2ncc(C(F)(F)F)cc2F)CC1)C(F)(F)F,Potency,[1],inactive
same,Potency,[4],6.74 µM (active)
O=C(NCc1ccc(F)cc1)C(=O)c1c[nH]c2ccccc12,Potency,[1],inactive
same,Potency,[4],1.9 µM (active)
Cc1cc(N2CCN([C@@H]3CN[C@H](C(=O)N4CCSC4)C3)CC2)n(-c2ccccc2)n1,Potency,[1],inactive
same,Potency,[4],inactive
COc1ccc(C(=O)n2c(C)c(Cc3cccc(O[C@@H](C)C(=O)O)c3)c3cc(OC(F)(F)F)ccc32)cc1,Potency,[1],inactive
same,Potency,[4],19 µM (active)
same,Potency,[3],inactive
COC(=O)N(C)c1c(N)nc(-c2nn(Cc3ccccc3F)c3ncccc23)nc1N,Potency,[1],inactive
same,Potency,[4],23.9 µM (active)
same,Potency,[3],inactive
CCCCNc1ccc(-c2ccc(CN3CCOCC3)cn2)c(NC2CCC(O)CC2)c1 (centres undefined),Potency,[1],inactive
same,Potency,[5],inactive
C[C@@H]([C@@H](O)c1ccc(O)cc1)N1CCC(O)(c2ccccc2)CC1,Potency,[1],inactive
same,Potency,[4],inactive
same,Potency,[3],inactive
C[C@@H]1CCN(C(=O)N2CCCC2)C[C@@H]1N(C)c1ncnc2[nH]ccc12,Potency,[1],inactive
same,Potency,[4],inactive
CCOC(=O)c1sc(NC(=O)[C@H](C(C)C)n2c(=O)[nH]c3ccccc3c2=O)nc1C,Potency,[1],inactive
same,Potency,[4],4.77 µM (active)
Cc1c(C(=O)Nc2ccc(N3CC(C)OC(C)C3)nc2)cccc1-c1ccc(OC(F)(F)F)cc1 (centres undefined),Potency,[1],inactive
same,Potency,[4],inactive
CCCNc1ccc2ncc(-c3ccc4[nH]ncc4c3)n2n1,Potency,[1],inactive
same,Potency,[4],inactive
same,Potency,[6],8.91 µM (active)
same,Potency,[3],0.258 µM (active)
